Laboratory results published in PubChem BioAssay (EPA / NIEHS).
The source made the active and inactive calls. The calls were made as follows: active = hit-call score of the fitted dose curve at least 0.9, where 1 is the maximum; inactive = score below 0.9.

What was measured:
Details in all cases: mRNA level, 48 h; actives raise or lower the signal
[1] = read-out: Nuclear factor erythroid 2-related factor 2 (Homo sapiens) (UniProt Q16236); experiment: LTEA_HepaRG_NFE2L2: Life Technologies and Expression Analysis (LTEA) Assay for Nuclear factor erythroid 2-related factor 2 (NFE2L2) Transcription Factor using HepaRG (AID 2283527)
How it was run: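 Differentiated human HepaRG cells, serum-free induction medium, exposed 48 h in duplicate to eight half-log concentrations up to 100 uM in 0.5% DMSO. NFE2L2 mRNA by Fluidigm TaqMan qRT-PCR, normalised to ACTB, GAPDH, POLR2A; bidirectional change versus DMSO.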

[2] = read-out: succinate dehydrogenase complex iron sulfur subunit B (SDHB), SDHB (gene 6390); experiment: LTEA_HepaRG_SDHB: Life Technologies and Expression Analysis (LTEA) Assay for succinate dehydrogenase complex iron sulfur subunit B (SDHB) using HepaRG (AID 2283528)
How it was run: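 SDHB transcript level read by TaqMan qRT-PCR, housekeeping-normalised (ACTB, GAPDH, POLR2A), after 48 h chemical treatment of plated HepaRG cells; eight concentrations top 100 uM, half-log steps, 0.5% DMSO, duplicates; fitted both directions against DMSO.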

[3] = read-out: Signal transducer and activator of transcription 3 (Homo sapiens) (UniProt P40763); experiment: LTEA_HepaRG_STAT3: Life Technologies and Expression Analysis (LTEA) Assay for Signal transducer and activator of transcription (STAT3) using HepaRG (AID 2283529)
How it was run: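 Differentiated HepaRG cells, serum-free induction medium, dosed 48 h in duplicate, 8 half-log concentrations from 100 uM in 0.5% DMSO. STAT3 mRNA by qRT-PCR, normalised to ACTB, GAPDH, POLR2A; bidirectional fit versus DMSO.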

[4] = read-out: solute carrier (SLCO1B1), SLCO1B1 (gene 10599); experiment: LTEA_HepaRG_SLCO1B1: Life Technologies and Expression Analysis (LTEA) Assay for solute carrier (SLCO1B1) using HepaRG (AID 2283530)
How it was run: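 Differentiated human HepaRG cells, plated 48 h, switched to serum-free induction medium and exposed in duplicate for 48 h to 8 half-log concentrations (top 100 uM) in 0.5% DMSO. SLCO1B1 mRNA by TaqMan qRT-PCR, normalized to ACTB/GAPDH/POLR2A.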

[5] = read-out: sulfotransferase 2A1 (SULT2A1), SULT2A1 (gene 6822); experiment: LTEA_HepaRG_SULT2A1: Life Technologies and Expression Analysis (LTEA) Assay for sulfotransferase 2A1 (SULT2A1) using HepaRG (AID 2283531)
How it was run: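 Differentiated human HepaRG cells in serum-free induction medium were exposed for 48 h to eight half-log concentrations (top 100 uM, 0.5% DMSO). SULT2A1 mRNA was measured by qRT-PCR, normalized to ACTB, GAPDH and POLR2A, and fitted bidirectionally against DMSO.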

[6] = read-out: Transforming Growth Factor (TGFA), TGFA (gene 7039); experiment: LTEA_HepaRG_TGFA: Life Technologies and Expression Analysis (LTEA) Assay for Transforming Growth Factor (TGFA) using HepaRG (AID 2283532)
How it was run: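 Differentiated HepaRG cells exposed 48 hours in serum-free induction medium, 0.5% DMSO vehicle, 8-point half-log series from 100 uM, in duplicate. TGFA mRNA by TaqMan qRT-PCR, normalised to ACTB, GAPDH, POLR2A; bidirectional fit versus DMSO.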

[7] = read-out: Transforming Growth Factor (TGFB1), TGFB1 (gene 7040); experiment: LTEA_HepaRG_TGFB1: Life Technologies and Expression Analysis (LTEA) Assay for Transforming Growth Factor (TGFB1) Transporter using HepaRG (AID 2283533)
How it was run: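 Differentiated human HepaRG cells in serum-free induction medium were exposed in duplicate for 48 h to eight concentrations (top 100 uM, half-log steps, 0.5% DMSO). TGFB1 mRNA was quantified by qRT-PCR, normalized to ACTB, GAPDH, POLR2A, and fitted bidirectionally against DMSO.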

TIMP1, TIMP1 (gene 7076) = experiment: LTEA_HepaRG_TIMP1: Life Technologies and Expression Analysis (LTEA) Assay for TIMP1 using HepaRG (AID 2283534);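 also: TaqMan qRT-PCR signal normalized to ACTB GAPDH and POLR2A housekeeping genes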
How it was run: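 Differentiated human HepaRG cells in serum-free induction medium were exposed 48 h to chemicals (8 half-log concentrations, top 100 uM, 0.5% DMSO). TIMP1 mRNA was quantified by TaqMan qRT-PCR, normalized to ACTB/GAPDH/POLR2A; bidirectional fit versus DMSO.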

[8] = read-out: Tumor necrosis factor receptor 1 (TNFRSF1A), TNFRSF1A (gene 7132); experiment: LTEA_HepaRG_TNFRSF1A: Life Technologies and Expression Analysis (LTEA) Assay for Tumor necrosis factor receptor 1 (TNFRSF1A) using HepaRG (AID 2283535)
How it was run: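 Differentiated human HepaRG cells were exposed in duplicate for 48 h in serum-free induction medium to eight concentrations (top 100 uM, half-log steps, 0.5% DMSO). TNFRSF1A mRNA was quantified by qRT-PCR, normalized to ACTB, GAPDH and POLR2A, then fitted bidirectionally against DMSO.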

[9] = read-out: Thyroid Hormone Responsive (THRSP), THRSP (gene 7069); experiment: LTEA_HepaRG_THRSP: Life Technologies and Expression Analysis (LTEA) Assay for Thyroid Hormone Responsive (THRSP) using HepaRG (AID 2283536)
How it was run: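 Differentiated HepaRG cells treated 48 h in serum-free induction medium with 8 half-log concentrations up to 100 uM (0.5% DMSO), duplicates. THRSP mRNA by TaqMan qRT-PCR normalised to ACTB, GAPDH, POLR2A; bidirectional fit versus DMSO.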

Measured: AC50

Sequence of Signal transducer and activator of transcription 3 (Homo sapiens) (P40763 whole entry, looked up): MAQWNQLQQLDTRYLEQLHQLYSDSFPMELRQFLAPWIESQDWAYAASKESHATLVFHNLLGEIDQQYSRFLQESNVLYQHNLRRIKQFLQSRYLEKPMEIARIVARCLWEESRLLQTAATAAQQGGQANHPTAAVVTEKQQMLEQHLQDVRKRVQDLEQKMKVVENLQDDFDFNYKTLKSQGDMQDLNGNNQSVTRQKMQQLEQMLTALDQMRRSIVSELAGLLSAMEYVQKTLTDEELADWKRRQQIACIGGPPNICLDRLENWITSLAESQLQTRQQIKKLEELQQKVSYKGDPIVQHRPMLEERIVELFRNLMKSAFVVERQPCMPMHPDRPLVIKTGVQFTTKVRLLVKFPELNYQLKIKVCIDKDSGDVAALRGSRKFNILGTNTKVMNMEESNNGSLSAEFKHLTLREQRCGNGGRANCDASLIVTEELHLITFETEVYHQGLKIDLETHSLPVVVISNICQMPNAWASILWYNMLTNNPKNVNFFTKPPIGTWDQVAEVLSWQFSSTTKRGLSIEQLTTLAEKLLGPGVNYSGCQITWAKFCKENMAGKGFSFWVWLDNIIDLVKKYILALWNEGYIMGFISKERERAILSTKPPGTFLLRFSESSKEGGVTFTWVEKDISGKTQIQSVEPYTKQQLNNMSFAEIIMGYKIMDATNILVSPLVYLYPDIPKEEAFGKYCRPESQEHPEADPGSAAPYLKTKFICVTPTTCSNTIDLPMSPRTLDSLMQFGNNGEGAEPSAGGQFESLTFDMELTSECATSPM
Sequence of Nuclear factor erythroid 2-related factor 2 (Homo sapiens) (Q16236 whole entry, looked up): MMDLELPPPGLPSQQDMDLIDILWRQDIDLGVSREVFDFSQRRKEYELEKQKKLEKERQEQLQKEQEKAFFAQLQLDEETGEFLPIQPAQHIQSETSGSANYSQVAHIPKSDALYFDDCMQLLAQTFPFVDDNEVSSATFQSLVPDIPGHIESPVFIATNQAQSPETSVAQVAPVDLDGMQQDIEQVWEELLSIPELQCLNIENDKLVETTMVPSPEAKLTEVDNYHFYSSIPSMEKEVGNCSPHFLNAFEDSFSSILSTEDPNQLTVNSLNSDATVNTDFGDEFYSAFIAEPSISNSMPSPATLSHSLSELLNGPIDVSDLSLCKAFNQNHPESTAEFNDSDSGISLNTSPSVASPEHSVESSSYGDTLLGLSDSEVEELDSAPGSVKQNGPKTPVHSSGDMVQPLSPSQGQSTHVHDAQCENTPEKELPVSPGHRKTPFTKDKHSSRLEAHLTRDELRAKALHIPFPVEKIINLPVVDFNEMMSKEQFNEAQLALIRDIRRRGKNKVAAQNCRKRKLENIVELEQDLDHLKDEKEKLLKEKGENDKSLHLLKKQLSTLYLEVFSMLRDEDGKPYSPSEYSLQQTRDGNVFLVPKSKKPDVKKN

O=C(O)C(F)(F)C(F)(F)C(F)(F)C(F)(F)C(F)(F)F
active: [4] 9.92 µM
inactive: all other assays above

ClC1=C(Cl)[C@]2(Cl)[C@@H]3[C@@H]4C[C@@H]([C@H]5O[C@@H]45)[C@@H]3[C@@]1(Cl)C2(Cl)Cl
active: [1] 0.0292 µM | [3] 0.0319 µM | [9] 50 µM
inactive: all other assays above

Clc1ccc(C(Cl)(Cl)Cl)cc1
inactive: all assays above

CCOP(=S)(OCC)SCSC(C)(C)C
active: [5] 10.4 µM
inactive: all other assays above

Cc1ccc(O)c(C)c1
inactive: all assays above

ClC1=C(Cl)[C@]2(Cl)[C@@H]3[C@H]4C[C@H]([C@@H]5O[C@H]45)[C@@H]3[C@@]1(Cl)C2(Cl)Cl
active: [4] 13.8 µM | [9] 93 µM
inactive: all other assays above

c1cc2ccc3cccc4ccc(c1)c2c34
inactive: all assays above

Oc1ccc(C(c2ccc(O)cc2)(C(F)(F)F)C(F)(F)F)cc1
active: [5] 88.4 µM | [6] 82.4 µM | [7] 76.5 µM
inactive: all other assays above

CC(C)(O)C(=O)Nc1ccc([N+](=O)[O-])c(C(F)(F)F)c1
active: [4] 0.0191 µM | [6] 0.0264 µM
inactive: all other assays above

CC#Cc1cc(C)nc(Nc2ccccc2)n1
active: [1] 30.2 µM | [3] 6.11 µM | [4] 29.2 µM | [5] 5.75 µM | [9] 6.1 µM
inactive: all other assays above

Cc1cccc([N+](=O)[O-])c1
inactive: all assays above

CN(C)CCO
inactive: all assays above

Cc1cc2c3c(c1)C(c1ccccc1)=N[C@@H](NC(=O)c1ccncc1)C(=O)N3CC2
active: [1] 50 µM | [9] 22.7 µM
inactive: all other assays above

CCC(C)(c1ccc(O)cc1)c1ccc(O)cc1
active: [9] 87.3 µM
inactive: all other assays above

Cc1ccccc1[N+](=O)[O-]
inactive: all assays above

CN(C)c1nc(=O)n(C2CCCCC2)c(=O)n1C
inactive: all assays above
